Test results: PubChem BioAssay (NCATS)
Results filed as inconclusive are left out. A call without a number means that no potency is given here. A number with no mark means an inactive call. Activity calls are given as the source filed them. Unless noted, the call rests on the fitted dose curve; in most records, active means well fitted curve in the direction sought with a large enough effect; inconclusive means small, poorly fitted or top-dose-only effect, or another doubt; inactive means no such curve, though single readings can be large; an effect the other way counts as inactive or inconclusive.

Tests used:
[1] = qHTS for Inhibitors of Plasmodium falciparum (CP250) proliferation (AID 504320); further: potency means the concentration at half of the fitted maximal effect
How it was run: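 Erythrocytes infected with P. falciparum line (0.3% parasitemia, 2.5% hematocrit final) incubated with compounds 72 h at 37 °C, 5% CO2; SYBR Green lysis buffer added, fluorescence read next day. Normalized to 0.29 uM artemisinin and DMSO.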

[2] = molecular target: Atrial natriuretic peptide receptor 1 (Homo sapiens) (UniProt P16066); assay: Natriuretic polypeptide receptor (hNpr1) antagonism - Pilot CMLD screen (AID 1347052; calls by dose curve;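 further: HEK293 cells with hNpr1 stimulated by hNppA peptide at 0.1 nM; cGMP level read as GloSensor luciferase luminescence after agonist stimulation; series mostly up to about 9.2 µM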)
Furin (Homo sapiens) = Furin (Homo sapiens) (UniProt P09958); assay: Furin counterscreen qHTS for Zika virus inhibitors (AID 1347149); further: nearly all actives have a fitted effect of over 70% in size; further: potency means the concentration at half of the fitted maximal effect
How it was run: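 Fluorogenic cleavage of BOC-RVRR-AMC (2 microM final, Km ~15 µM) was monitored (ex 340, em 450 nm) at 37C after 15 min RT preincubation of 5 nM furin with compounds in HEPES pH 7.0 buffer with CaCl2 and Triton X-100. Percent inhibition was fitted to a 4-parameter Hill curve.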

[3] = molecular target: N-terminal Xaa-Pro-Lys N-methyltransferase 1 (Homo sapiens) (UniProt Q9BV86); assay: qHTS Assay for Inhibitors of N-terminal methyltransferase 1 (NTMT1): LOPAC validation of the NTMT1 SAHH-coupled ThioGlo3 Assay (AID 1347143);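 further: SAH from peptide methylation measured as thiol fluorescence via SAHH coupling and ThioGlo3; potency means the concentration at half of the fitted maximal effect; nearly all actives have a fitted effect of over 70% in size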
How it was run: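 Inhibition of NTMT1 methylation of peptide SPKRIA is followed by converting SAH with SAHH and labelling the released thiol with ThioGlo3. Plates are read at 340/450nm before and 30 min after reagent addition, both at room temperature.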

[4] = test system: Zika virus NS2B-NS3 protease (linked construct); assay: Confirmatory screen NINDS AMC qHTS for Zika virus inhibitors (AID 1347152);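 further: AMC fluorescence gain from cleaved Bz-Nle-KRR-AMC substrate over 15 min; top concentration of the series differs between compounds; nearly all actives have a fitted effect of over 70% in size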
How it was run: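 Concentration-response confirmation used the NINDS linked protease (NS2B hydrophilic domain joined to NS3 protease domain), 1 nM, with a 15-min compound preincubation. Substrate, Nle-KRR-AMC at 10 microM, was read by UV fluorescence before and after 15 min.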

[5] = test system: Zika virus NS2B-NS3 protease (unlinked complex); assay: Confirmatory screen GU AMC qHTS for Zika virus inhibitors (AID 1347153); further: nearly all actives have a fitted effect of over 70% in size
How it was run: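 Fluorescence change (ex 340/em 450 nm) over 15 min, ~20% substrate conversion, normalized to no-inhibitor and no-enzyme controls, then Hill-fitted. Unlinked protease at 25 nM; AMC peptide 10 µM.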

Chain of Atrial natriuretic peptide receptor 1 (Homo sapiens) (P16066 whole entry, looked up): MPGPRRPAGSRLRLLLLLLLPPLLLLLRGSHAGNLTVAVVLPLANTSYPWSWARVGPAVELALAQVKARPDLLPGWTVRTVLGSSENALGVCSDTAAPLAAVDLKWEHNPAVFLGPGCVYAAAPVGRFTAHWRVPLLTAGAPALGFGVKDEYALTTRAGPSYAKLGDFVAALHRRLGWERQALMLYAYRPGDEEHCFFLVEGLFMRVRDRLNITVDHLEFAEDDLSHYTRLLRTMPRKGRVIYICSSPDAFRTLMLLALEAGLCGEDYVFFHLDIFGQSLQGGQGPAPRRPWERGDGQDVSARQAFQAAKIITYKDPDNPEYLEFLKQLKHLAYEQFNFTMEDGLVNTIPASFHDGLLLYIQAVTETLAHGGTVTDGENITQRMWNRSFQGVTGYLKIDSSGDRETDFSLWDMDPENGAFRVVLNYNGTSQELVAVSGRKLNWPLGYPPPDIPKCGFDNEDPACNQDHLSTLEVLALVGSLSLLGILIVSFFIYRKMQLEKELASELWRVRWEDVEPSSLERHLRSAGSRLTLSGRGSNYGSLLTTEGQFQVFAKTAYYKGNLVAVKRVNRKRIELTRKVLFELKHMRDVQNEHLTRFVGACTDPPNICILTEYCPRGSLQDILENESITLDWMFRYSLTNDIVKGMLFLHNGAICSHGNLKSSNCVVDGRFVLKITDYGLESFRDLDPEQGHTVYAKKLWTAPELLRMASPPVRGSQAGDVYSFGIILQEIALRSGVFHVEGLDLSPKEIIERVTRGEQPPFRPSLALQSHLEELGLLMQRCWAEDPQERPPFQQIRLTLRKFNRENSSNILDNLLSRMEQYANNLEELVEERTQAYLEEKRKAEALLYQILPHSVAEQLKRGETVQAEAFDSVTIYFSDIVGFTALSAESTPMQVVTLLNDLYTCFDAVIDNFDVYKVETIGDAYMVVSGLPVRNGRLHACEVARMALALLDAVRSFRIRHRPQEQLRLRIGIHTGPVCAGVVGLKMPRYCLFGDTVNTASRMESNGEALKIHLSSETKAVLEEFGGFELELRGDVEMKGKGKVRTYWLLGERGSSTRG
Chain of Furin (Homo sapiens) (P09958 whole entry, looked up): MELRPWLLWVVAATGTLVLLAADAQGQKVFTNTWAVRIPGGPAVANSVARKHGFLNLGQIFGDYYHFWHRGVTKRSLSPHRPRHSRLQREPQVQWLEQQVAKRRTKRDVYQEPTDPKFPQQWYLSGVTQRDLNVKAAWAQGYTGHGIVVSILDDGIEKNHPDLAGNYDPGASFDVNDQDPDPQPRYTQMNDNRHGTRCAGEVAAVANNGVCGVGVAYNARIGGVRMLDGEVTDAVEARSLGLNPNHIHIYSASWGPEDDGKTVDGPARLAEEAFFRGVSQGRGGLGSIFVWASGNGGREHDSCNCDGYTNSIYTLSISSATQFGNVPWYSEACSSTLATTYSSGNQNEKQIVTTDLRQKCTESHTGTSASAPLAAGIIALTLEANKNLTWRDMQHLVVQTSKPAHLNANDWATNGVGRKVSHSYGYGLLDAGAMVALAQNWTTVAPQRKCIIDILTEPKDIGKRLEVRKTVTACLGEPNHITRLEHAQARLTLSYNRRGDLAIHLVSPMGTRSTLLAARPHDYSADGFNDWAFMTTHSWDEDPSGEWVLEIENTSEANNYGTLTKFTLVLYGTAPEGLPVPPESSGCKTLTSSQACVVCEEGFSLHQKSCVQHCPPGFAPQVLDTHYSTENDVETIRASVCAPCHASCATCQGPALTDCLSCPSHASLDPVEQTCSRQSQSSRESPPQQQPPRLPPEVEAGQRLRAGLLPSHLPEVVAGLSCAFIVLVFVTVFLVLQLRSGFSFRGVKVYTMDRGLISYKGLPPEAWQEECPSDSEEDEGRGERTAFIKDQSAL
Chain of N-terminal Xaa-Pro-Lys N-methyltransferase 1 (Homo sapiens) (Q9BV86 whole entry, looked up): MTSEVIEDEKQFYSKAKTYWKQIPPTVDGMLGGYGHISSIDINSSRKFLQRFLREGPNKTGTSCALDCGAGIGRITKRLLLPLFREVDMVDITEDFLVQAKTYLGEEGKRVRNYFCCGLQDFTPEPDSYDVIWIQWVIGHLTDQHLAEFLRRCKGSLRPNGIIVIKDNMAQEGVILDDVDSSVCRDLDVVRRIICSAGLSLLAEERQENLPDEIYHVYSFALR

COC(=O)C1=C(C)N(Cc2ccccc2)C(=NCC(C)C)NC1c1ccc(Br)cc1 (centres undefined)
Potency [1]: inactive | Potency [2]: inactive

O=C1N(Cc2ccccc2C(F)(F)F)c2ccccc2[C@@]12O[C@H](COc1ccccc1)CC1=C2CCC1
Potency [1]: inactive | Potency [2]: inactive

O=C(CSc1ncccc1C(=O)Oc1ccccc1Cl)Nc1ccc(C(F)(F)F)cc1Cl
Potency (Furin (Homo sapiens)): inactive

COC(=O)[C@@H]1CC[C@H](C)[C@@H](c2ccc(C)cc2)N1C(=O)c1ccc(C=NO[C@H](C)CN2CCCc3nc(C)c(C)cc32)cc1
Potency [1]: 1.51 µM (active) | Potency [2]: inactive

CC12C=C(C=CCCc3ccco3)C(C)(C1)[C@H](CCc1ccco1)CC2=O (some centres undefined)
Potency [1]: inactive | Potency [2]: inactive

C[C@@H]1C=CCC(=O)N[C@@H](c2cccc(Br)c2)[C@H](C)C=CCC(=O)N[C@@H]1c1cccc(Br)c1
Potency [1]: inactive | Potency [2]: inactive

CCOC(=O)CN1C(=O)[C@]2(OC[C@@H]3Cc4ccccc4[C@H]3C=C2C)c2ccccc21
Potency [1]: inactive | Potency [2]: inactive

CC=CC1=Cc2ccccc2C(C(C(=O)OC)C(=O)OC)N1C(=O)OC (centres undefined)
Potency [1]: inactive | Potency [2]: inactive

COc1cc2c(cc1OC)[C@@H]1O[C@](c3ccsc3)(C2)Oc2c1c(=O)oc1ccc(F)cc21
Potency [1]: inactive | Potency [2]: inactive

CC(=O)OC[C@H]1O[C@H](CCON=C(C)CCN2CCc3nc(-c4ccccc4)c(-c4ccccc4)cc3C2)C=C[C@H]1OC(C)=O
Potency [1]: inactive | Potency [2]: inactive

CCC(C)CN1C(=O)NC(CCc2ccccc2)C(C(C)=O)=C1C (centres undefined)
Potency [1]: inactive | Potency [2]: inactive

N.N.N.N.N.N.N.N.N.N.N.N.N.N.O.O.[Cl-].[Cl-].[Cl-].[Cl-].[Cl-].[Cl-].[Ru+4].[Ru+5].[Ru+5]
Potency [3]: 44.7 µM (active)

CC1=C[C@@H](COCc2ccccc2)O[C@@]2(C1)C(=O)N(Cc1ccccc1C(F)(F)F)c1ccccc12
Potency [1]: inactive | Potency [2]: inactive

COc1cccc([C@@H]2Oc3ccc(Br)cc3C[C@@H]2OC(=O)Nc2cc(OC)c(OC)c(OC)c2)c1
Potency [1]: inactive | Potency [2]: inactive

O=C(Nc1cccc2ccccc12)O[C@@H]1CO[C@H]2[C@@H]1OC[C@@H]2NS(=O)(=O)c1ccc2ccccc2c1
Potency (Furin (Homo sapiens)): 69.8 µM (active) | Potency [4]: inactive | Potency [5]: inactive
